Laboratory results taken from ChEMBL document CHEMBL2218924, “A broad activity screen in support of a chemogenomic map for kinase signalling research and drug discovery” (Biochem J, 2013).

Key:
[1] = target: T1, Ephrin type-B receptor 1 (Homo sapiens) (UniProt P54762); conditions: at 10 µM
T1 sequence (whole entry): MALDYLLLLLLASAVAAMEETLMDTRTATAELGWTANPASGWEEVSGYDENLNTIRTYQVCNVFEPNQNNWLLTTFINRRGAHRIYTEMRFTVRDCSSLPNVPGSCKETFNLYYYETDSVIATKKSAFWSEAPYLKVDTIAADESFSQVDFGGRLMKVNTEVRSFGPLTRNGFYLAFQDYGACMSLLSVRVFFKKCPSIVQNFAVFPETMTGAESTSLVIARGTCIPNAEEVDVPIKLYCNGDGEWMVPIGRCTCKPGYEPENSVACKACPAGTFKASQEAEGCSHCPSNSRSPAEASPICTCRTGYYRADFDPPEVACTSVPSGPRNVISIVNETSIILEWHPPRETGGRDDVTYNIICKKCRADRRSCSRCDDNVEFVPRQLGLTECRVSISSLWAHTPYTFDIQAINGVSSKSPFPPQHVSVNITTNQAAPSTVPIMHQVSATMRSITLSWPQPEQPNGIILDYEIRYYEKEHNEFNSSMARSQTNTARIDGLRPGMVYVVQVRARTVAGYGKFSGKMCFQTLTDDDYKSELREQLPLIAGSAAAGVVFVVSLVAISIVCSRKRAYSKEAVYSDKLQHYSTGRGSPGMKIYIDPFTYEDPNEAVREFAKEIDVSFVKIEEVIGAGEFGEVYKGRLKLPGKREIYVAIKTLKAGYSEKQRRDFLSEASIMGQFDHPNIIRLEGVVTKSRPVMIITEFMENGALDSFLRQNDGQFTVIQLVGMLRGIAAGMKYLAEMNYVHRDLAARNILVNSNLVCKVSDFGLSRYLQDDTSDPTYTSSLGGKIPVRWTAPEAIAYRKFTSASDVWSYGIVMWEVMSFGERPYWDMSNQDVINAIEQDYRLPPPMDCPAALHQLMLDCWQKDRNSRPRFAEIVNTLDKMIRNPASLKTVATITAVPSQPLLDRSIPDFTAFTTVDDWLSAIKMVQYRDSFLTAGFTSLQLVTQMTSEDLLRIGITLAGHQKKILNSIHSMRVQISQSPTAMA

[2] = target: T2, Ephrin type-B receptor 2 (Homo sapiens) (UniProt P29323); conditions: at 1 µM
T2 sequence (whole entry): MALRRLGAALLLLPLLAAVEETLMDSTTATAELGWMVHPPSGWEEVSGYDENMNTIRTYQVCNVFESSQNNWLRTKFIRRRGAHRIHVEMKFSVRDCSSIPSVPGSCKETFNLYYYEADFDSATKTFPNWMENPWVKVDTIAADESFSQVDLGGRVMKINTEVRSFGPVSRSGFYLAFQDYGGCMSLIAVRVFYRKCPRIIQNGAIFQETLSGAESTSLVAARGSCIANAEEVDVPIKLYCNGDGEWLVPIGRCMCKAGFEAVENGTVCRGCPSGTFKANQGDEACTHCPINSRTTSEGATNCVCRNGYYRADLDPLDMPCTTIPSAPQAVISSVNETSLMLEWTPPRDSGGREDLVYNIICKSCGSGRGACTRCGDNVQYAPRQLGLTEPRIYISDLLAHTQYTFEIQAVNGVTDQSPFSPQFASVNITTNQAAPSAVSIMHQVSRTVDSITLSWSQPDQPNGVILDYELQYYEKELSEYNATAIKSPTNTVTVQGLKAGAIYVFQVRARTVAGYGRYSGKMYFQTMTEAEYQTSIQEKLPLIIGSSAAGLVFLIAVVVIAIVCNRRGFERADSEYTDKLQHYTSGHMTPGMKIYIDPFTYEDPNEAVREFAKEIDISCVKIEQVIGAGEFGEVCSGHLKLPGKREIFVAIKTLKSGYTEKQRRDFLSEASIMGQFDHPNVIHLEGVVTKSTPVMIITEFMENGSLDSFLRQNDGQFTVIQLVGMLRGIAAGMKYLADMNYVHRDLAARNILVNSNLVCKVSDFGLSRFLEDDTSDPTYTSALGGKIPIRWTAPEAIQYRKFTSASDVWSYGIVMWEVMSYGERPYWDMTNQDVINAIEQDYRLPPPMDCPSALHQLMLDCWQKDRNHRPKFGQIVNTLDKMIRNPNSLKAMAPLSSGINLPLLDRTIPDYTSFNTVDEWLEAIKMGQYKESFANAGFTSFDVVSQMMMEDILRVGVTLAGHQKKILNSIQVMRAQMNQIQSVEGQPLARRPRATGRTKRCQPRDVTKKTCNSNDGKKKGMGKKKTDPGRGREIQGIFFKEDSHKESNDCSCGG

[3] = target: T2, Ephrin type-B receptor 2 (Homo sapiens); conditions: at 10 µM
[4] = target: T3, Ephrin type-B receptor 3 (Homo sapiens) (UniProt P54753); conditions: at 10 µM
T3 sequence (whole entry): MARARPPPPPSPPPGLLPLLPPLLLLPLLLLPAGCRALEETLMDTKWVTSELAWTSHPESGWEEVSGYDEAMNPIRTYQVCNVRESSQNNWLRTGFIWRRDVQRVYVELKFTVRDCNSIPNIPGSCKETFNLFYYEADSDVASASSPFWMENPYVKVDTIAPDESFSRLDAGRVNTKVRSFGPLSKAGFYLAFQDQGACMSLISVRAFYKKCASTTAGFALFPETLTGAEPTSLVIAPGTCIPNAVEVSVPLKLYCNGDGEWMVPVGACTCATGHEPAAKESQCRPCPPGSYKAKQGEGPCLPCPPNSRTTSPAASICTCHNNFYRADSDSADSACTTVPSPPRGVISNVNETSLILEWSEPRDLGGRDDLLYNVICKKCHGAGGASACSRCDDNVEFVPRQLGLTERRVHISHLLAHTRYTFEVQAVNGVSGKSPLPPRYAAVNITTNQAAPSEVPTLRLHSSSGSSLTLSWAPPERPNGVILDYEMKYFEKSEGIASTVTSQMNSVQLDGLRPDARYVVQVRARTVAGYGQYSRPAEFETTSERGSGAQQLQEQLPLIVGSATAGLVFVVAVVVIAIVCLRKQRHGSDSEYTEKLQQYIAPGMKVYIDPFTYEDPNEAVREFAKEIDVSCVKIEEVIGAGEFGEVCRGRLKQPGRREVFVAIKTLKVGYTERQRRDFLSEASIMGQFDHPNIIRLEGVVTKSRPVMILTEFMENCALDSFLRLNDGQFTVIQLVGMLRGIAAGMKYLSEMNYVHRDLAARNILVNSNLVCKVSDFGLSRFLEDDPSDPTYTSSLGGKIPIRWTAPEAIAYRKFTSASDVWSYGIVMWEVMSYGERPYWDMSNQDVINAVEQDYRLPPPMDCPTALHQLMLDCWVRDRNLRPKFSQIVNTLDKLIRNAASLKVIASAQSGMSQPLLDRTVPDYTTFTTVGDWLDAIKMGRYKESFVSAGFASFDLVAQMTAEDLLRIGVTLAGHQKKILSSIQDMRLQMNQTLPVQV

[5] = target: T4, Ephrin type-B receptor 4 (Homo sapiens) (UniProt P54760); conditions: at 1 µM
T4 sequence (whole entry): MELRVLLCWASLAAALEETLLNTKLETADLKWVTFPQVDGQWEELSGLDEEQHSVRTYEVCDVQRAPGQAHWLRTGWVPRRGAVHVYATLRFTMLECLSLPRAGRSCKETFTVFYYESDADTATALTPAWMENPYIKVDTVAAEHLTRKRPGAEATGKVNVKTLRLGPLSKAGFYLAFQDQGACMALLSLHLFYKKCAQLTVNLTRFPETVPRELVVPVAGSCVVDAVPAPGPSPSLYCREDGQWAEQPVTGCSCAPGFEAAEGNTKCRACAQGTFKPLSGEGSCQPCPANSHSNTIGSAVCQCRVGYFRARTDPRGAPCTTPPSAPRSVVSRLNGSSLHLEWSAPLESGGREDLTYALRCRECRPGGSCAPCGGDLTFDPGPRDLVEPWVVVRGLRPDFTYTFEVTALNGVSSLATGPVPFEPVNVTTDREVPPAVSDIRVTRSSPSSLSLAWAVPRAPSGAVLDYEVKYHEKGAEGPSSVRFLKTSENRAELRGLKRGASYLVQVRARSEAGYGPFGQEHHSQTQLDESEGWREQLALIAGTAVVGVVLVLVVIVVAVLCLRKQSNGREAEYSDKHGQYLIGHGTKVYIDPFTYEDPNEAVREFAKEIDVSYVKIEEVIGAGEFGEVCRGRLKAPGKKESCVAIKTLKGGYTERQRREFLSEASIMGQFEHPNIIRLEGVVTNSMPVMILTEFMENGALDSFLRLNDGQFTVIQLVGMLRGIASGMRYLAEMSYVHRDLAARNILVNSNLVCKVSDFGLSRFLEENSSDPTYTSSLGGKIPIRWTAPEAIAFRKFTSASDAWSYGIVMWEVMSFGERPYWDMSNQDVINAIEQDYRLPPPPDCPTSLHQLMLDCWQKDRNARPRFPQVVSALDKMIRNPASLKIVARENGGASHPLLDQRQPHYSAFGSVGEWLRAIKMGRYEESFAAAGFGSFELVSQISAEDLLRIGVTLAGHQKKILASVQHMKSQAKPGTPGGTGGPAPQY

[6] = target: T4, Ephrin type-B receptor 4 (Homo sapiens); conditions: at 10 µM
[7] = target: Receptor tyrosine-protein kinase erbB-4 (Homo sapiens) (UniProt Q15303); conditions: at 1 µM
[8] = target: Receptor tyrosine-protein kinase erbB-4 (Homo sapiens) (UniProt Q15303); conditions: at 10 µM
[9] = target: Focal adhesion kinase 1 (Homo sapiens) (UniProt Q05397); conditions: at 1 µM
Sequence of Focal adhesion kinase 1 (Homo sapiens) (Q05397 2-1052 limits assumed): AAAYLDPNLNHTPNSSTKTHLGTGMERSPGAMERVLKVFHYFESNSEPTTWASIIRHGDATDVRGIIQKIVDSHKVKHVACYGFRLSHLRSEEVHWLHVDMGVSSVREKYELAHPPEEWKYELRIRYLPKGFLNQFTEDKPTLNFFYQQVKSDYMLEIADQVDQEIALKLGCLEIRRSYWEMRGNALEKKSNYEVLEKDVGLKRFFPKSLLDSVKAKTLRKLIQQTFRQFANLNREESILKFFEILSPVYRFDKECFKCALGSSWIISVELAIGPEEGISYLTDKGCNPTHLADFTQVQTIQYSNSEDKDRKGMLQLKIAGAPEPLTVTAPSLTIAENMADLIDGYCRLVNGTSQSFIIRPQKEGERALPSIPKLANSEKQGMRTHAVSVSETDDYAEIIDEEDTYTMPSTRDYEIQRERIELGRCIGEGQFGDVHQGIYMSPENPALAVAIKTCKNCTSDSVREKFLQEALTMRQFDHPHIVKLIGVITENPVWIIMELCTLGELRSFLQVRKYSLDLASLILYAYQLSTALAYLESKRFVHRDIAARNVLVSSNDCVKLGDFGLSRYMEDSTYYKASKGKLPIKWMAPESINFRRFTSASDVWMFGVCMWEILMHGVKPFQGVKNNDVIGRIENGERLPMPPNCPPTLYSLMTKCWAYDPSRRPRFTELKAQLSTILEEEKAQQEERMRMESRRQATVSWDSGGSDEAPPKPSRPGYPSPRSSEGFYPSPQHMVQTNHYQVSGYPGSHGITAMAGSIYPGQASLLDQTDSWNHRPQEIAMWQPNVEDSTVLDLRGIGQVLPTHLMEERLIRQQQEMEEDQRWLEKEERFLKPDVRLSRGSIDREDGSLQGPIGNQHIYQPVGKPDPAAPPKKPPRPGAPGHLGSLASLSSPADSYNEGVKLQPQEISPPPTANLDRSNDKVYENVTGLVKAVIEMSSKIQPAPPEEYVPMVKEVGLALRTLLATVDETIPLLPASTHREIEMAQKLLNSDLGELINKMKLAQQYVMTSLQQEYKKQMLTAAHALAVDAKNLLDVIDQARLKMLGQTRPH

[10] = target: Focal adhesion kinase 1 (Homo sapiens) (UniProt Q05397); conditions: at 10 µM
[11] = target: Fibroblast growth factor receptor 1 (Homo sapiens) (UniProt P11362); conditions: at 1 µM
Sequence of Fibroblast growth factor receptor 1 (Homo sapiens) (P11362 22-822 limits assumed): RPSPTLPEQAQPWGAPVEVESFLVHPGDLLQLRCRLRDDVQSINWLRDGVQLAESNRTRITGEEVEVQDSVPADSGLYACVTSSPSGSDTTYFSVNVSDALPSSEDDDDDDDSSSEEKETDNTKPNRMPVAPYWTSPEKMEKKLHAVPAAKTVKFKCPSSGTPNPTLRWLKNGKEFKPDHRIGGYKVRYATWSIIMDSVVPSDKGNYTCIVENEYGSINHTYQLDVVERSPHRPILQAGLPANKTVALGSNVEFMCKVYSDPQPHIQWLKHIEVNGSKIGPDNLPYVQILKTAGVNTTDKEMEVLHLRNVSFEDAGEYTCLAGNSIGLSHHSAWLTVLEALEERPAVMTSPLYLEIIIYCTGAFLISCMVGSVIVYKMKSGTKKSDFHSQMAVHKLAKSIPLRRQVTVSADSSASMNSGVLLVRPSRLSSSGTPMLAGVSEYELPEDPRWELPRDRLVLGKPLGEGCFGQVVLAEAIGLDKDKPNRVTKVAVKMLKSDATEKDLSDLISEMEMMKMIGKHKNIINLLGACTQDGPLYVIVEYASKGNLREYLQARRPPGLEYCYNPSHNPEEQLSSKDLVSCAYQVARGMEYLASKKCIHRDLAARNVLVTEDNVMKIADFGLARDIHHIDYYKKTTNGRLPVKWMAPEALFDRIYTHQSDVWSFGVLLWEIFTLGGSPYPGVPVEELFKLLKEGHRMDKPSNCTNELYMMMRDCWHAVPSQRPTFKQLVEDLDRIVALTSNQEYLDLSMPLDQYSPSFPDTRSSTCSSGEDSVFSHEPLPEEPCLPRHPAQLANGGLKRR

[12] = target: Fibroblast growth factor receptor 1 (Homo sapiens) (UniProt P11362); conditions: at 10 µM
[13] = target: Fibroblast growth factor receptor 2 (Homo sapiens) (UniProt P21802); conditions: at 1 µM
Sequence of Fibroblast growth factor receptor 2 (Homo sapiens) (P21802 22-821 limits assumed): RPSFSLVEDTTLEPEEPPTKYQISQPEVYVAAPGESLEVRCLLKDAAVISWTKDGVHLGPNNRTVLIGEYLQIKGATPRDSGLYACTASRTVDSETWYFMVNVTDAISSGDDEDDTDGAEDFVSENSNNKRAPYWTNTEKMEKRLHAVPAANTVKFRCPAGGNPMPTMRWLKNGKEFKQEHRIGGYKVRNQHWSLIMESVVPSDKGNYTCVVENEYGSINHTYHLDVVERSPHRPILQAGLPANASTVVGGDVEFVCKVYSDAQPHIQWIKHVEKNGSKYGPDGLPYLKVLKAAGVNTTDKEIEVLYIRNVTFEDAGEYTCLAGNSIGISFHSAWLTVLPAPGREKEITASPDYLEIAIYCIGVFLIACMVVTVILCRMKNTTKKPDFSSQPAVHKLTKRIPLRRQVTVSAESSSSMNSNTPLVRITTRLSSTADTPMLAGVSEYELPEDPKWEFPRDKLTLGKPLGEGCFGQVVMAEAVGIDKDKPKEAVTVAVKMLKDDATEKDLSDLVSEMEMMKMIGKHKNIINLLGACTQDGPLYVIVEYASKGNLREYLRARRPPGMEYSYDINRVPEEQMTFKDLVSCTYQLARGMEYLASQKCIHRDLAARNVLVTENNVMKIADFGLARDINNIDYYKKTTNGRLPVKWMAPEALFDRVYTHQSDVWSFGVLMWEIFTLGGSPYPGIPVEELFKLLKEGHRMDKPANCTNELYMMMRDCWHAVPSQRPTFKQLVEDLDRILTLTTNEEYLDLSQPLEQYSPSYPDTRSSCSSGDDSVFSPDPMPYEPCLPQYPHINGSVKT

[14] = target: Fibroblast growth factor receptor 2 (Homo sapiens) (UniProt P21802); conditions: at 10 µM
[15] = target: Fibroblast growth factor receptor 3 (Homo sapiens) (UniProt P22607); conditions: at 1 µM
Sequence of Fibroblast growth factor receptor 3 (Homo sapiens) (P22607 23-806 limits assumed): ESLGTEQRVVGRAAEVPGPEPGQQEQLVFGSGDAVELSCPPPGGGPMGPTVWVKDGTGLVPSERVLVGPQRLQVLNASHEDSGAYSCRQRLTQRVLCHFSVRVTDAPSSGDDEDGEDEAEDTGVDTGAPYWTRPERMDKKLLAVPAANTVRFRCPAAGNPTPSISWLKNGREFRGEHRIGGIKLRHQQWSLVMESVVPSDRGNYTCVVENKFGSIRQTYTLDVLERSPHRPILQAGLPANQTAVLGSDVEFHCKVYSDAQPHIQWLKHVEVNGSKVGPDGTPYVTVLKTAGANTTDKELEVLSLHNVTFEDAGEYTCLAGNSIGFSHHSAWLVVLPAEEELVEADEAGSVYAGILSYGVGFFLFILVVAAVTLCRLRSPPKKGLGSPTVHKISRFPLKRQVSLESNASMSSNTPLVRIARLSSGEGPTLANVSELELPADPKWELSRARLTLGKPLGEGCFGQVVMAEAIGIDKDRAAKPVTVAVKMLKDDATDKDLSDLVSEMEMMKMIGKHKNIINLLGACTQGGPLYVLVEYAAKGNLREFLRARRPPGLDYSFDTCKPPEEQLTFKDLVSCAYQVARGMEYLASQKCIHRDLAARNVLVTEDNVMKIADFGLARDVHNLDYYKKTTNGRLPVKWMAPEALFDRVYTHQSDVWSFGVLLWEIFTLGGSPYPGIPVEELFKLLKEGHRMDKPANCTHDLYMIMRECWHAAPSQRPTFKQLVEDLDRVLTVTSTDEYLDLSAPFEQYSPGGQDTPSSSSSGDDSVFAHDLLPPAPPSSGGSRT

[16] = target: Fibroblast growth factor receptor 3 (Homo sapiens) (UniProt P22607); conditions: at 10 µM
[17] = target: Fibroblast growth factor receptor 4 (Homo sapiens) (UniProt P22455); conditions: at 1 µM
Sequence of Fibroblast growth factor receptor 4 (Homo sapiens) (P22455 22-802 limits assumed): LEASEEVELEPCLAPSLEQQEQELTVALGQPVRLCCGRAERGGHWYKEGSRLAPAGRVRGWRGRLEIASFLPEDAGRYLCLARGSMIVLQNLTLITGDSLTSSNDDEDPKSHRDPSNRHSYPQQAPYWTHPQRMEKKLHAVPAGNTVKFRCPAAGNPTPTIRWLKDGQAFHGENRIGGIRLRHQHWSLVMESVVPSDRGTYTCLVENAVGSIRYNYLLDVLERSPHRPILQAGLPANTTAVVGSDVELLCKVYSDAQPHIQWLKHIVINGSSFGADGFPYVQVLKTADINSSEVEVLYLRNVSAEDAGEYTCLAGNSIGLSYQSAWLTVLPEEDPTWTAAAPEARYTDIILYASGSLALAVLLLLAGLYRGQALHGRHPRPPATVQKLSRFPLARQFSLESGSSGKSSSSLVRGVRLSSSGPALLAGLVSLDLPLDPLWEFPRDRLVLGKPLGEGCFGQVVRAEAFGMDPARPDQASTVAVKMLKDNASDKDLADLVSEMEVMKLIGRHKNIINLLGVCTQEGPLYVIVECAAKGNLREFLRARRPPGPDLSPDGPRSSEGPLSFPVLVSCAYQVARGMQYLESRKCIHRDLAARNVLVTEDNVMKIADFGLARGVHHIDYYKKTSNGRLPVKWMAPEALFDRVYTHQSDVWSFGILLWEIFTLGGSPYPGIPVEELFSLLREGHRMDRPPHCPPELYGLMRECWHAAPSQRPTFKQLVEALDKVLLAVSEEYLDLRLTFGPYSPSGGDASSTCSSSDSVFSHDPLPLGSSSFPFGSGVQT

[18] = target: Fibroblast growth factor receptor 4 (Homo sapiens) (UniProt P22455); conditions: at 10 µM
[19] = target: Tyrosine-protein kinase Fer (Homo sapiens) (UniProt P16591); conditions: at 1 µM
Sequence of Tyrosine-protein kinase Fer (Homo sapiens) (P16591 whole entry, looked up): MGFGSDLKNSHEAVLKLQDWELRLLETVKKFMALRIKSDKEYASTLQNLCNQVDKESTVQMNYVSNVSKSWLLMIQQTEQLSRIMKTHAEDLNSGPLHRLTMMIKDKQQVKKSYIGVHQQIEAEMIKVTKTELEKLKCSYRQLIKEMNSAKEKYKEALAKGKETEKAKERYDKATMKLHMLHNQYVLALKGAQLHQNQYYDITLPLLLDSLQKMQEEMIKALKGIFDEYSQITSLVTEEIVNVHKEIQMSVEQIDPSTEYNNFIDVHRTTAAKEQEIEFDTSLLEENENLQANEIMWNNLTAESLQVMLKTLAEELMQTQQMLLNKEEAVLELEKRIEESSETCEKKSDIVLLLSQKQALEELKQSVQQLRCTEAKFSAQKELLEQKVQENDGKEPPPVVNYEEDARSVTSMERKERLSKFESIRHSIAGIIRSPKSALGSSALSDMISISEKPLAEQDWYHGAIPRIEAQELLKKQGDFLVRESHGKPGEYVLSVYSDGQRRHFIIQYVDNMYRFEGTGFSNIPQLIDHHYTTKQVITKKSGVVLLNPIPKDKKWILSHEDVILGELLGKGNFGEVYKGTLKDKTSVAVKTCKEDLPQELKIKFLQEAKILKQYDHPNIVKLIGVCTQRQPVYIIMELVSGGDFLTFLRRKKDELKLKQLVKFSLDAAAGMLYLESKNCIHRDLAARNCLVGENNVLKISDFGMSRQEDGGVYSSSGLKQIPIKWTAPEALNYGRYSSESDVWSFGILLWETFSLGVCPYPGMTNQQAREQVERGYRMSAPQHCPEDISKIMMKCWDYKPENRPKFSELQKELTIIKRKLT

[20] = target: T3, Ephrin type-B receptor 3 (Homo sapiens); conditions: at 1 µM

Structure (SMILES) | residual activity [1] | residual activity [2] | residual activity [3] | residual activity [4] | residual activity [5] | residual activity [6] | residual activity [7] | residual activity [8] | residual activity [9] | residual activity [10] | residual activity [11] | residual activity [12] | residual activity [13] | residual activity [14] | residual activity [15] | residual activity [16] | residual activity [17] | residual activity [18] | residual activity [19] | residual activity [20]
Oc1c2ccccc2c2c3c(cccc13)N=N2 | 29% | 101% | 95% | 81% | 89% | 55% | 104% | 97% | 52% | 9% | 39% | 4% | 52% | 12% | 72% | 40% | 110% | 89% | 75% | –
N#CC(C#N)=C(N)/C(C#N)=C/c1ccc(O)cc1 | – | – | – | – | 116% | 119% | 95% | 76% | 132% | 97% | 100% | 75% | – | – | 99% | – | 135% | – | – | –
Nc1n[nH]c2nnc(-c3c(-c4ccccc4)nn4ccccc34)cc12 | 87% | 117% | 110% | 104% | 83% | 67% | 81% | 57% | 96% | 83% | 110% | 61% | 98% | 83% | – | 102% | 101% | 94% | 95% | 101% (inactive)
O=C1Nc2ccc(Br)cc2/C1=C\c1cc2c([nH]1)CCCC2 | 107% | 111% | 115% | 117% | 118% | 132% | 109% | 106% | 78% | 58% | 81% | 81% | 63% | 53% | – | – | – | – | 119% | 114% (inactive)
Cc1cncc2cccc(S(=O)(=O)N3CCCN(C(=O)CN)C[C@H]3C)c12 | 31% | – | – | 128% | – | – | 89% | – | – | – | 76% | 20% | – | – | – | 93% | – | – | – | –
CO[C@@H]1[C@H](N(C)C(=O)c2ccccc2)C[C@H]2O[C@]1(C)n1c3ccccc3c3c4c(c5c6ccccc6n2c5c31)C(=O)NC4 | – | 111% | 222% | 130% | 107% | 372% | 67% | – | 90% | 37% | 5% | -4% | 21% | 7% | 34% | 19% | 71% | 41% | 26% | 119% (inactive)
COc1cc2ncnc(Nc3ccc(NC(=O)c4ccccc4)cc3)c2cc1OC | 83% | – | – | – | – | – | 35% | 6% | 142% | 75% | – | – | – | 92% | – | – | – | 82% | 111% | –
CC(=O)O/N=C1\C(=C2\C(=O)Nc3cc(Br)ccc32)Nc2ccccc21 | 47% | 103% | 60% | 107% | 71% | 65% | 96% | 90% | 95% | 59% | 17% | 0% | 73% | 18% | 84% | 22% | – | 69% | 94% | 107% (inactive)
N#Cc1cnc2cnc(NCc3cccnc3)cc2c1Nc1ccc(F)c(Cl)c1 | 89% | 99% | 100% | – | – | – | 132% | 128% | – | – | 21% | 12% | 48% | 30% | 38% | 18% | – | 92% | 83% | –
